This is one part of a sample in which hits are shown more often than they occur.
EphB4 antag – antagonists of human EphB4-ephrin-B2 interaction | 97,000 compounds, 0.15% hits | EphB4 LBD / TNYL-RAW-Alexa532 peptide, fluorescence polarization | inhibition, % at 7 µM;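 active = inhibition above the screen-wide mean inhibition plus 3 SD, cut at about 15% in these data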
D1 allo mod – D1 dopamine receptor (human) allosteric modulation | P21728 | HEK293 D1, CRE-luciferase, dopamine EC30 potentiation; actives deviate in either direction | AID 641 | B-score at 10 µM | 58,000 compounds, 5.9% hits;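 active = luminescence count or its row- and column-corrected plate score outside the 99.7% band of the plate's sample wells, on either side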
Target sequence (P21728 whole entry, looked up): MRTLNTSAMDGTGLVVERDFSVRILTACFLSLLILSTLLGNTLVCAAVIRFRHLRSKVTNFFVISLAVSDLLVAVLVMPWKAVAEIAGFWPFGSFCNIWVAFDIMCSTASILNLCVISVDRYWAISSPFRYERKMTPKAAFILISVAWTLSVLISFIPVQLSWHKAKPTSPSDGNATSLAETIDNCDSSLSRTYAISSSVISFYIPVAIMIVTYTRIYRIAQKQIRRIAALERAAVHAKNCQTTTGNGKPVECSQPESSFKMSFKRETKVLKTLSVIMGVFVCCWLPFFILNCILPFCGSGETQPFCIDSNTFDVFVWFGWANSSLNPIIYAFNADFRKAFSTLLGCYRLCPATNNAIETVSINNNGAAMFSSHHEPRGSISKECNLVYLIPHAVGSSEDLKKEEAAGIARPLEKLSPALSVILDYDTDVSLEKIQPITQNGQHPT
hDAT+cocaine – modulates human dopamine transporter uptake under cocaine; Q01959; LLC-PK1 hDAT cells, [14C]-dopamine uptake with cocaine IC80; actives deviate in either direction; B-score at 10 µM; 110,000 compounds, 1.3% hits; AID 449768;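 active = Z score or B-score, a plate-position-corrected score, falls beyond the plate's 99.7% confidence bounds, in either direction; inactive = both scores lie inside the 99.7% bounds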
D1 PAM confirm – confirmation of human D1 dopamine receptor allosteric modulators; shares compounds with D1 allo mod; HEK293 D1 CRE-luciferase, dopamine EC30 potentiation; stronger effect = higher value; luminescence at 10 µM; 2,200 compounds, 88% hits; AID 642;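 active = luminescence in either of two replicates above the same-plate mean plus 3 SD of the low-dose dopamine control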
D1 ag no DA – activates D1 CRE-luciferase signal without dopamine present; shares compounds with D1 allo mod; HEK293 D1 CRE-luciferase, luminescence, no dopamine; stronger effect = higher value; luminescence at 10 µM; 1,900 compounds, 0.8% hits; in the data active = luminescence above about 3900
Isoprot counter – isoproterenol response counter-screen activity for D1 modulators | shares compounds with D1 allo mod | AID 647 | 2,200 compounds, 63% hits | HEK293 D1 CRE-luciferase, isoproterenol EC30 counter-screen | calls only at 10 µM;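 active = luminescence in either replicate above plate mean of wells with a partly effective reference agonist dose plus 3 SD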;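 also: isoproterenol raises cAMP through native beta-adrenoceptor Gs so signal bypasses D1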
Numbers stand for hits; . = inactive; / = not tested or not shown; + = active, no number.

SMILES	EphB4 antag	D1 allo mod	hDAT+cocaine	D1 PAM confirm	D1 ag no DA	Isoprot counter
c1ccc(Cc2nnc3sc(-c4ccccn4)nn23)cc1	.	.	.	/	/	/
Nc1nc(-c2ccco2)nc(N2CCCCC2)n1	.	10	.	14860	/	+
COCCn1c(SCC(=O)Nc2ccc(S(=O)(=O)N(C)C)cc2)nc2ccccc21	.	/	.	/	/	/
c1ccc(Nc2nc(-c3cccnc3)cs2)nc1	.	.	.	/	/	/
COC(=O)c1c(NC(=O)CN2CCN(C(=O)c3ccco3)CC2)c2c(C)cccc2n1C	.	.	.	/	/	/
N=C1/C(=C\c2ccc(OCc3ccccc3)cc2)C(=O)N=C2SC(N3CCCC3)=NN12	/	/	.	/	/	/
Fc1cccc(-n2c(-c3ccco3)nc3nc4ccccc4nc32)c1	.	9.2	.	16260	.	+
COc1ccc2nc(NC(=O)C3CCCN(S(=O)(=O)c4cccs4)C3)sc2c1 (stereo unspecified)	.	/	.	/	/	/
COc1ccccc1COC(=O)Nc1c(C)nn(C)c1Cl	.	/	.	/	/	/
C=C1CCN(C(C)C(=O)O)S(=O)(=O)c2ccccc21 (stereo unspecified)	/	/	.	/	/	/
CCCCOc1cc(C)nc(NCc2ccccc2)n1	.	10	.	5728	.	.
COc1ccc(-c2c3c(=O)n(C)c(=O)n(C)c3cn2C2CCCCC2)cc1	.	7.7	.	15660	.	+
O=C1c2ccccc2C(Nc2ccc3c(c2)OCO3)N1Cc1ccco1 (stereo unspecified)	.	7.6	.	12600	.	+
O=S(=O)(c1cccs1)N1CN(Cc2ccc(F)cc2)c2nc3ccccc3nc21	.	/	.	/	/	/
c1ccc(Cn2c(SCc3cn4cccnc4n3)nnc2-c2ccco2)cc1	.	.	.	/	/	/
COc1cccc(-c2nc(-c3ccc(NC(=O)c4cccs4)cc3)no2)c1	.	/	.	/	/	/
CCn1c(SCC(=O)Nc2nc3ccccc3s2)nnc1-c1ccc(OC)cc1	.	.	.	/	/	/
COCCCNC(=O)C(=O)N/N=C/c1ccc(OCC(=O)Nc2cccc(Cl)c2C)c(OC)c1	.	/	.	/	/	/
Cc1ccc(C2CC(c3ccc(F)cc3)Nc3nc(N)nn32)cc1 (stereo unspecified)	/	.	.	/	/	/
CN(C)CCCC1(O)c2ccccc2C=Cc2ccccc21	.	/	.	/	/	/
CCCC(=O)Nc1c2c(nn1-c1ccc(OC)cc1)CS(=O)C2 (stereo unspecified)	.	3.2	.	.	.	.
COCCn1c(=O)[nH]c2cc(C(=O)NCCN3CCN(c4ccccc4F)CC3)ccc2c1=O	.	.	.	/	/	/
CC12CC(c3ccccc3O1)C(C(=O)N1CCOCC1)C(=O)N2 (stereo unspecified)	.	3.3	.	.	.	.
CCOc1cccc2cc(C(=O)Nc3cc(C)on3)c(=O)oc12	.	2.6	.	.	.	.
Cc1ccc(C)c(NC(=O)CCC(=O)NNC(=O)c2cccc([N+](=O)[O-])c2)c1	.	/	.	/	/	/
SMILES	EphB4 antag	D1 allo mod	hDAT+cocaine	D1 PAM confirm	D1 ag no DA	Isoprot counter
N#CC1=C(N)SC2(CCCCC2)SC1c1ccccc1 (stereo unspecified)	.	3.2	.	6560	/	+
COc1cccc(C(=O)Nc2nc3c(s2)CN(C)CC3)c1	.	/	.	/	/	/
O=C(CSc1nc2scc(-c3ccco3)c2c(=O)n1-c1ccccc1)N1CCOCC1	.	.	.	/	/	/
CCn1c(=O)cc(SCC(=O)Nc2ccc3c(c2)OCO3)c2ccccc21	.	5.2	.	9432	.	.
CC(C)CC(CO)N1CCN(C(=O)c2cccc(Cl)c2)CCC1=O (stereo unspecified)	/	/	.	/	/	/
C=CCN1CN(S(=O)(=O)c2cccs2)c2nc3ccccc3nc21	.	6	.	14144	.	+
O=C(NCCCN1CCOCC1)c1ccc2c(=O)n(CCc3ccccc3)c(=O)[nH]c2c1	.	/	.	/	/	/
CC1=C(C/C=C(\C)CCC[C@H](C)CCC[C@H](C)CCCC(C)C)C(=O)c2ccccc2C1=O	/	/	.	/	/	/
Cc1cc(C)n2c(SCC(=O)NCc3ccco3)nnc2n1	.	.	.	/	/	/
COc1ccc(-c2cc3nc(C4CCN(C(=O)OC(C)(C)C)CC4)c(C(=O)O)cn3n2)cc1	.	9.2	.	14492	.	+
COc1nc(NCc2ccco2)nc(N2CCC(C)CC2)n1	.	10	.	15736	.	+
Cc1ccc(NC(=O)CS(=O)Cc2nc(-c3ccc(C)cc3)oc2C)cc1 (stereo unspecified)	.	/	.	/	/	/
CCOCC(=O)Nc1cc(C(=O)OC)ccc1C(=O)OC	.	.	.	/	/	/
Cc1cc(Br)c2c(c1)=C(c1sc(N3CCCCCC3)nc1O)C(=O)N=2	.	6	.	18480	.	.
